{"source": "paper PMC5540273", "about": "(PLoS ONE, 2017);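 further: kd values determined as follow-up on hits from a single-replicate KINOMEscan panel screen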"}
{"tested_on": "AAK1", "units": {"Kd": "µM"}}
{"compound": "O=C(Nc1n[nH]c2cc(-c3cccc(F)c3F)ccc12)C1CC1", "note": "[SB-733894]", "Kd": 2.1}
{"compound": "COc1ccc(Nc2nccc(NCCNC(=O)Nc3ccccc3F)n2)cc1", "note": "[GSK1379901]", "Kd": "> 10"}
{"compound": "CN1C(=O)C(Nc2ccc(Cl)c(C(=O)O)c2)=C(c2ccc(Cl)cc2)C1=O", "note": "[SB-404290]", "Kd": "> 10"}
{"compound": "Cc1cccc(-c2nc(C)cc(Nc3ccncc3)n2)n1", "note": "[GSK257997]", "Kd": "> 10"}
{"compound": "Cc1cc(-c2ccc3c(c2)CC[C@@H](N[C@@H](C)c2ccccc2)C3)cnc1N.Cl", "note": "[GW412617]", "Kd": 3.6}
{"tested_on": "ABL1-nonphosphorylated", "units": {"Kd": "µM"}}
{"compound": "Cc1cccc(-c2nc(-c3ccc(S(C)(=O)=O)cc3)sc2-c2ccnc(NCCc3ccccc3)c2)c1", "Kd": 0.33}
{"compound": "CC(=O)Nc1nc2cnc(Nc3cc(NC(=O)c4cccc(CCC#N)c4)ccc3C)nc2s1", "Kd": "> 10"}
{"compound": "COc1ccc(Nc2nccc(-c3cccc(NC(=O)c4cc5cc(F)ccc5[nH]4)c3)n2)cc1", "note": "[GSK1229782]", "Kd": 0.1}
{"compound": "Cc1ccccc1-n1cnc2c(N)ncnc21", "note": "[SKF-97510]", "Kd": "> 10"}
{"compound": "O=C(Nc1ccccc1)Nc1cccc(Oc2ccc3nccn3n2)c1", "Kd": 0.14}
{"tested_on": "ACVR1B", "units": {"Kd": "µM"}}
{"compound": "Cl.c1ccc(-c2n[nH]cc2-c2ccnc(-c3ccc(CN4CCOCC4)cc3)c2)nc1", "note": "[GW776245]", "Kd": 0.18}
{"compound": "Cc1csc(-c2nc(Nc3ccncc3)c3ccccc3n2)n1", "note": "[GW869640]", "Kd": 0.039}
{"compound": "COc1ccc2nc(-c3cccc(C)n3)nc(Nc3ccncc3)c2c1", "note": "[GSK204919]", "Kd": 0.15}
{"compound": "Cc1cccc(-c2cc(Nc3ccncc3)c3ccccc3n2)n1", "note": "[GSK223675]", "Kd": 0.031}
{"compound": "Cc1cccc(-c2nc(Nc3ccc4[nH]ncc4c3)c3ccccc3n2)n1", "note": "[GW857175]", "Kd": 0.054}
{"compound": "Cc1cccc(-c2nc(Nc3ccncc3)c3ccccc3n2)n1", "note": "[GW855857]", "Kd": 0.0033}
{"compound": "Cc1cccc(-c2nc(Nc3cccc(C(N)=O)c3)c3ccccc3n2)n1", "note": "[GW876019]", "Kd": 1.6}
{"compound": "Cc1ccc(NC(=O)Nc2cccc(C(F)(F)F)c2)cc1", "note": "[GSK955403]", "Kd": "> 10"}
{"tested_on": "ACVR2B", "units": {"Kd": "µM"}}
{"compound": "Fc1cccc(COc2nnc(-c3ccc4c(c3)CCO4)o2)c1", "Kd": "> 10"}
{"compound": "Cc1c(O)cccc1Nc1ccnc2ccc(C(F)(F)F)cc12.Cl", "note": "[GW466413]", "Kd": 0.24}
{"compound": "Fc1cc(Cl)ccc1Nc1ccnc2cc(I)ccc12", "note": "[GW551191]", "Kd": 0.11}
